The values below come from PubChem BioAssay AID1508600 (Functional Genomics Laboratory (NCATS/FGL), 2020).

Screen size: about 53,000 sequences; about 3,700 (7%) were called active. Shown is part of a subset that was picked to be rich in actives. Unmarked numbers belong to inactive results.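 How the source made its calls: active means gene knockdowns whose robust z-score for IL-1 alpha signal is at least 2 or at most -2, so actives lie on both sides; inactive means the rest.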

This assay is described as follows: Components of the Cytosolic LPS Sensing Pathway: Gene Identification via Genome-wide siRNA Screen.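 Further: robust z of the log signal after scaling to non-targeting control siRNA wells of the plate.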 The following applies: RAW264.7 macrophages, IL-1a HTRF, actives lie on both sides, screened at 100 nM (by protocol), cells primed 5 h with Pam3CSK4 first. An outline of the steps: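 Read-out: IL-1a HTRF on supernatant, divided by plate negative-control median ×100, log-transformed and converted to robust z-score. Cells were RAW264.7 given 100 nM siRNA, Pam3CSK4-primed 5 hours, then LipidA-transfected 24 hour.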
On the technique in general: Time-resolved FRET reads energy transfer from a long-lived donor to a nearby acceptor.
Regarding GGAAAACCUUGGACAGGAGTT against Olfr876, the z-score was -0.267.
In the case of “CCUAAUGUUUAGAUCCAUATT against Gcm2”, the z-score is 0.11.
In the case of GGAUGAACUAUACCAUGGCTT against Tmem132c it was 1.07.
For the sequence GGUGUUGGAUUCCAAUCCCTT against Uba5, the z-score is -0.462.
As for GGAAAGUUCCAAGUUACCATT against Arl13b, the z-score was 1.18.
For GGCCCUUCUGGACUAUCAUTT against Ccdc83, the z-score is 3.39 (active).
Regarding GCCAUAUAAUUUGACAGAGTT against Tarm1, the z-score was -0.0405.
For CCAGACGAGGAGAACAUCATT against Samd4b, the z-score is -0.111.
As to GGACUGUGAUUGUUUCAGATT against Mep1a, the z-score is -0.0817.
As for GGUUCUUUGGAAUGCUUUUTT against Myl12a, the z-score was 2.76 (active).
In the case of GGAAAUGACAAGUAUGAAGTT against Gria4, the z-score was -1.33.
Turning to CCUUGCUCUUUCCAGCUCUTT against Olfr704, the z-score is 0.332.
As for GCAUCGUGCAGAAUUUUGCTT against Ephb1, the z-score is -1.04.
Regarding CCUUAUUUAGCUAAGCAGATT against Ran, the z-score is -2.95 (active).
In the case of CCUAAAUCCUGCUAGGCGUTT against Cbln1 it was -1.03.
With GGCAUACUUGUACCGCUAUTT against Mmp9, the z-score is -0.35.
As for GGACAUGCUCUAUAAGAAGTT against Pabpc5, the z-score is -0.642.
In the case of GGAUUUUGCACUAUAACAATT against Zmat3 it was 3.83 (active); in that of CCAGAGUAAUUCAUCAUACTT against Agxt, 0.172; in that of GGGAAAAAGAGCUUUUAGCTT against Helt, -0.552.
In the case of CCCACAUUGCUUACCUUUCTT against Zfp523 it was -0.762; in that of GGGUUUCAAUGGCACAAUUTT against Kif3b, 2.12 (active).
On to GGAACAAAGAGUUUAAGGATT against Olfr1415, for which the z-score is 0.379.
With GCGAUUUCACACCAUCACATT against Rab10 the figure was -1.03; with GGGCCAAUAAAGAGGACAGTT against Aanat, 2.38 (active); with GGAUGAGUUGUCAUUGAUATT against Nck1, 0.998.
Regarding GCAGCAGUUGGCUAAAACATT against Bbof1, the z-score is -1.14.
Turning to CCAGUUUUCGACACAAUUCTT against Cma1, the z-score was 0.645.
Regarding GGAAGUGAUUCUGCUAUGUTT against Cenpn, the z-score was -1.69.
With GGCCUGUUGAUUGCAUAUUTT against Sppl2a, the z-score is -1.01.
For the sequence GGAUACAUUAAUUGUUUGGTT against Ppp4r3b, the z-score was 2.55 (active).
With GGUCUUUGAGAAGUACCACTT against Chst3 the figure was -0.22.
As for GGAAAGGUAAUGCAUCACATT against Rev3l, the z-score is -1.68.
CCAUAUGUGAUUUGUCUUGTT against Cacnb2: the z-score is -0.706.
With GGACUAAACAGAUUCACUATT against Rnase9 the figure was -2.42 (active); with GCAUCUCCUGCCAAAGCAGTT against Ms4a2, -0.381; with GCAGAGGUACGUGUUUGACTT against Gdf5, 0.933.
As for GGGAUAGGGUUCAAUUAGGTT against Bcl2l13, the z-score is 0.231.
With GGUAGAUGAUAAUUUCACUTT against 4930595M18Rik the figure was -0.894; with GGGAAUGGAGGUCCAGAUUTT against Spatc1l, -2.33 (active).
With CCCUAGAAGAAUCAAGCUCTT against Prune2 the figure was -1.35; with GGAUCGAAUCUUUACCUAUTT against Col9a1, 0.932; with GCAAUUAGUAUCUAUUACCTT against Txndc17, -0.448.
CGCGUACGACUUCUACAAATT against Hmgcs2: the z-score was 0.775.
Take GGAAAAGUGGUGAACGACATT against Tm4sf4: the z-score was 0.798.
On to “GGUGGAAUUCAUUUUGACATT against Dnajb6”, for which the z-score is -0.42.
With GCCUUUUGAUGCUUCCUCUTT against Rusf1, the z-score was -0.696.
With GGAAUAUGUUUAGCAUCUGTT against Mfsd5 the figure was -0.437; with CGUGUACCAGCUACCUAAGTT against Phc2, -1.31.
In the case of GGCGGACUUGGAUUACAGCTT against Rassf10 it was 2.21 (active).
In the case of GGAAUUUGAGAUUGAAUGUTT against Katnbl1, the z-score is 0.478.
For GAUCUUUCGACACAUCACCTT against Cyp4a12a, the z-score was -2.02 (active).
For the sequence GCAGGUUAGAGUCACUUGUTT against Trim67, the z-score is 0.143.
On to CCUAUGUUUUAGCAAGCAGTT against Acyp2, for which the z-score is 0.758.
With CAUGAUAGCGAUAGCAAUCTT against Olfr507, the z-score is 0.0127.
Turning to CGGAUAUCCACAAAUAUCGTT against Atp1b3, the z-score was 0.508.
As for GCAUCUCAGCUCUGAUUUATT against Fgfbp3, the z-score is 0.758.
Turning to GCAGAGAGAGCGUGAAUCCTT against AB124611, the z-score is 0.598.
CCUUUUACACUCUAGUAUGTT against Ptger4: the z-score was -0.349.
As for GGCCUUUGUACAGGACCCATT against Tor2a, the z-score is -1.01.
Consider GGUACCAUGAAGGAUUUAUTT against Tspan2, for which the z-score is 3.24 (active).
Turning to GGGUUACUUUAGCUAUUUCTT against Rbm14, the z-score is -1.11.
Take GGACCACUAGACCUGAUAATT against Itgb1bp1: the z-score was 0.116.
Turning to GGACUGUCAGUACUGUCAATT against Agr3, the z-score is 0.445.
Consider GGCAAGACUAUGAAUAUAATT against Ufsp2, for which the z-score is -0.486.
For GCCGUUAGAAACAAAGUCGTT against Taf3, the z-score is -2.48 (active).
For the sequence GGCUUGGAUUUUGAAAUACTT against Srcin1, the z-score was -0.792.
On to UGAUAUCGGAACAGAGAUGTT against Tbx15, for which the z-score was -0.467.
With CCUGAAGGGUCUGGCAAAATT against Zfp804a the figure was 0.66; with GGCCAAAUGGAAUAAGAAGTT against Wdr59, 0.774; with GGACCAGGAUAGGACCAAUTT against Avpr2, 2.33 (active).
Take GGACGAUUCCCAGUUUCUGTT against Phf1: the z-score is 1.25.
With GCCUUGUUGUGUUGGCUUATT against Olfr1111 the figure was 0.549; with GGACUGUUUUAGAUUACUUTT against Klra4, 0.968; with CCUGGUAUCCAAGAGGAAGTT against Myt1, 2.52 (active).
With GGGUAAGCCAAGAAGAAGUTT against Rgs4 the figure was -1.01.
Consider GGGUCAAAUCUGACUGCAUTT against Klf10, for which the z-score is 0.501.
Consider CCUACCGUUACCUAAGUGATT against Kcnj5, for which the z-score is -1.15.
In the case of GCUCAACACUCGACAUUGUTT against Rrm1 it was -2.56 (active); in that of GGAGUUGGAGAAUGACACGTT against Ift88, 1.14; in that of AAAGCGCAUUCACAAAAAUTT against Olfr1453, 0.197.
As for CGCAGAGGUUUUACUUUAATT against Mycbpap, the z-score is 1.52.
In the case of GGCAACUUAGGAGUUAGACTT against Pgam5 it was 0.533; in that of GGAUAAGAAACACAAGAAGTT against Srrm1, 2.04 (active).
On to GCCAUAGCUAUUGUCAUUCTT against Mmp16, for which the z-score is 0.441.
On to CGAAGGUACUAUGUAUUUUTT against Tbce, for which the z-score is -0.12.
For the sequence GGACAAUCCAUAAGUUAAATT against Scai, the z-score was 0.22.
With GGAAUUUUGGUAGGUUUUATT against Tlcd4, the z-score is 1.36.
With GGAGUACAUUGUGAAUGUUTT against Tnr, the z-score was -1.44.
With CCACAUCUUUGACGAGUACTT against Rgs16 the figure was -0.145; with GGGAAUUCUCCUGUUUGCUTT against Plp2, -2.22 (active).
For the sequence GGUUAUAGAUGUAAAGUCUTT against Isg20l2, the z-score was -0.847.
In the case of GGUGGCACAUAAGAAAUCCTT against Trim66 it was -1.61; in that of CCAAAACUUUCCACUCUAATT against Ttc32, 0.175.
For GGUCUUGCUGUUCGAAGAATT against Gsx1, the z-score was 0.417.
Regarding GGAGUAUGAAUUUGUGACUTT against Arhgdig, the z-score is -0.526.
With GCUGAACAAUUUUCAACAATT against Sclt1 the figure was -0.958; with GGAACUAAUGUGCAGGAGGTT against Suclg2, 0.459; with CCGGCUAUGAAGAUGAGUATT against Cox6a1, 3.21 (active).
Turning to GGUCGUCUGAUUUUUGAUATT against Atp1a1, the z-score is 0.391.
Consider “GGAUUUCUUUGUCAGUACUTT against Il22ra2”, for which the z-score was 0.791.
On to “GGUUCCACUAAUCUUUUUATT against Mark3”, for which the z-score is 0.696.
Turning to “GGAGACAACCUGUACUCAGTT against Zfp352”, the z-score was -3.18 (active).
With GCUAAUGAUACAGAAGUUGTT against Snrpb2 the figure was 0.661.
Take CCUAAGGAAGAUAAACCGGTT against Sh2d7: the z-score is -2.43 (active).
Take GGCUGGAGAUCUCUCAAAGTT against Nkain2: the z-score is 1.64.
Consider CCCUUGUCCAGUGUGAGUUTT against Tmem184b, for which the z-score is 1.07.
